Source: PubChem
ADAM17 inh = ADAM17 inhibitors, primary screen, biochemical, QFRET; recombinant ADAM17, EDANS/DABCYL FRET peptide cleavage; Disintegrin and metalloproteinase domain-containing protein 17 (Homo sapiens), P78536; actives 0.83% (n = 370,000); inhibition, % at 6.95 µM;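 active = inhibition above the mean of compounds lying between control limits plus 3 SD, set per campaign, cut at about 8.5% in these data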;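 also: 0% = DMSO-only wells as the low control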
proKLK7 act = proKLK7 zymogen activators, primary screen, biochemical, fluorescence intensity | purified proKLK7, EDANS-DABCYL substrate fluorescence; 100% is mature enzyme control, 0% vehicle | activation, % at 7 µM | actives 0.9% (n = 370,000) | AID 652039, 2013;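 active = activation above the mean of all tested compounds plus 3 SD, computed per campaign excluding outliers beyond control limits, cut at about 13% in these data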
PLCg1 inh = PLC-gamma1 enzyme inhibitors, primary screen, biochemical, fluorescence, purified enzyme; actives 0.84% (n = 370,000); 1-phosphatidylinositol 4,5-bisphosphate phosphodiesterase gamma-1 (Homo sapiens), P19174; inhibition, % at 12.2 µM; fluorogenic substrate; in the data active = inhibition above about 9.5%
ADAM10 inh = human ADAM10 inhibitors, primary screen, biochemical, QFRET, HTS | AID 720582, 2013 | Disintegrin and metalloproteinase domain-containing protein 10 (Homo sapiens), O14672 | recombinant ADAM10, EDANS/DABCYL FRET peptide cleavage, 3 h | inhibition, % at 7 µM | actives 0.62% (n = 370,000);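 active = inhibition above a per-campaign cutoff equal to the mean of compounds falling between control-based bounds plus 3 SD, cut at about 20% in these data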;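 also: 0% = DMSO wells while the 100% control is not disclosed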
Target sequence (O14672 214-748 limits assumed): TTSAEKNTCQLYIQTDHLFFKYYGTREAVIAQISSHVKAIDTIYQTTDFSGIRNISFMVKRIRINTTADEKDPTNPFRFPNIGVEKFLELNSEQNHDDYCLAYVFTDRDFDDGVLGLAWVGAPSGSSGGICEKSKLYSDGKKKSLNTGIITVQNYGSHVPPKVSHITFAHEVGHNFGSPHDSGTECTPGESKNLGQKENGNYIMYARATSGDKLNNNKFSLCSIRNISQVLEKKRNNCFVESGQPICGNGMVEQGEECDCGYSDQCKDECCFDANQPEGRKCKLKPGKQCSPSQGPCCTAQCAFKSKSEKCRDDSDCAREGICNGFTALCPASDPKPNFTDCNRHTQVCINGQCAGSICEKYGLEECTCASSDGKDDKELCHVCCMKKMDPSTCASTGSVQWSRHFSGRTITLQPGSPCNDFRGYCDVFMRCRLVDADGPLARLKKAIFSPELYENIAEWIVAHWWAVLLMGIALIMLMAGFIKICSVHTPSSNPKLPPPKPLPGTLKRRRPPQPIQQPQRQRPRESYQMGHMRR
PLC-beta3 inh = human PLC-beta3 inhibitors, primary screen, biochemical, fluorescence. Purified PLC-beta3, fluorogenic substrate. inhibition, % at 12.2 µM. actives 0.18% (n = 370,000). AID 720704, 2013; in the data active = inhibition above about 11%;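 also: 0% = median of compound wells on plate and 100% = full blocker control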
ADAM10 confirm = human ADAM10 inhibitors, confirmation, biochemical, QFRET, triplicate; ADAM10 QFRET peptide cleavage, EDANS fluorescence; inhibition, % at 6.95 µM; shares compounds with ADAM10 inh; actives 1% (n = 2,100);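 active = inhibition above about 20% chosen separately for each screening run, limit read from the data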;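 also: 0% = DMSO wells and 100% = marimastat wells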
ADAM17 counter = ADAM17 inhibitors, counter-screen for ADAM10 exosite inhibitor project, biochemical, QFRET, high throughput; shares compounds with ADAM10 inh; ADAM17 QFRET peptide cleavage, EDANS fluorescence; inhibition, % at 6.95 µM; actives 0.5% (n = 2,100); AID 743214, 2013;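 active = mean triplicate inhibition above the solvent-only control wells' mean plus 3 SD, cut at about 12% in these data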;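 also: 0% = DMSO wells and 100% = marimastat wells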
The depositor's hits bear a star; · = no result given. This is a sample that favours compounds with a hit; in the whole collection about 2.9% have one here.

SMILES	ADAM17 inh	proKLK7 act	PLCg1 inh	ADAM10 inh	PLC-beta3 inh	ADAM10 confirm	ADAM17 counter
O=C(NCc1ccccc1)C(C1CC1)n1c(CSCCOc2ccccc2)nc2ccccc21 (stereo not drawn)	6	0	-2	10	-3	·	·
COC(=O)[C@]1(C)N[C@H](c2ccc(-c3cccc(Cl)c3)cc2)[C@@H]2C(=O)N(C)C(=O)[C@@H]21	1	0	0	-10	1	·	·
Cn1c(=O)c2c(nc(N3CCCCC3)n2CC(O)COc2ccccc2)n(C)c1=O (stereo not drawn)	0	-1	4	21*	-1	-1	0
Cc1cc(C)c(C#N)c(SCc2ccccc2)n1	8	0	6	23*	4	1	1
C[C@H]1CN([C@@H](C)CO)C(=O)c2cccc(NC(=O)Nc3ccc(C(F)(F)F)cc3)c2O[C@@H]1CN(C)S(=O)(=O)c1ccccc1	21*	0	8	40*	6	3	2
COc1ccc2c(=O)c3ccccc3oc2c1	-9	0	0	-50	2	·	·
O=C(O)c1cccc(S(=O)(=O)Nc2ccc(N3CCCCC3)cc2)c1	-6	0	1	-13	-5	·	·
O=C(COC(=O)c1ccc(S(=O)(=O)N2CCCC2)cc1)Nc1ccccc1	2	0	2	2	-18	·	·
O=C(C1CCN(S(=O)(=O)c2cnc[nH]2)CC1)N1CCN(c2ccc([N+](=O)[O-])cc2)CC1	2	0	1	45*	0	-1	0
Cc1ccc(OCC(=O)N/N=C/c2cn(Cc3ccccc3)c3ccccc23)cc1	6	0	2	23*	0	1	2
CCOc1cc(/C=N/NC(=O)COc2ccc(C)cc2)ccc1OC(=O)c1cccs1	4	0	1	21*	4	10	2
Cc1ccc2c(COC(=O)CNS(=O)(=O)c3ccccc3)cc(=O)oc2c1	-4	0	1	-19	-6	·	·
C[C@@H]1CN([C@H](C)CO)C(=O)c2cc(NC(=O)Nc3ccccc3)ccc2O[C@@H](C)CCCCO[C@H]1CN(C)S(=O)(=O)c1ccc(F)cc1	8	·	0	20*	2	6	2
Cc1noc(NS(=O)(=O)c2ccc(NC(=O)/C=C/c3ccc(Br)cc3)cc2)c1C	-2	1	7	22*	-6	0	0
CSc1nc2cc(Oc3cccc(Cl)c3Cl)c(Cl)cc2[nH]1	7	0	9	20*	-3	8	2
COc1ccc(S(=O)(=O)NCC(=O)N(Cc2ccco2)C(C(=O)NC(C)(C)C)C(C)C)cc1 (stereo not drawn)	0	-1	7	20*	2	1	0
Cc1ccc(NS(=O)(=O)c2ccc(NC(=O)c3cccc(NC(=O)C(C)C)c3)cc2)cc1	6	0	-2	24*	-1	3	1
COC(=O)[C@]12CCCCC=C1N(CCC1=CCCCC1)C(=O)[C@H](CC(=O)NCC13CC4CC(CC(C4)C1)C3)C2	-4	1	3	-6	2	·	·
COc1ccc(-c2cc3ccc(OCC(N)=O)cc3oc2=O)cc1OC	-9	1	-328	-28	-478	·	·
COc1ccc(N2CCC(CNC(=O)Nc3cccc(OC)c3)C2)cc1 (stereo not drawn)	1	-1	-3	-1	-7	·	·
COc1cc(NC(=O)C2CCCN(S(=O)(=O)c3ccccc3)C2)cc(OC)c1 (stereo not drawn)	3	0	1	-1	0	·	·
